This is a sample that favours compounds with a hit; in the whole collection about 2.8% have one here.
HepG2 tox: kills HepG2 cells in TGF-b inhibitor counter-screen; HepG2 CAGA-GFP viability, ATP luminescence, 18 h; Potency, µM (series often up to 46.1 µM), for inactives: at the highest dose activity change, negative = cytotoxicity, actives largely listed as cytotoxic; 0.76% of 410,000 active
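HepG2 CAGA-GFP cells (1000/well, DMEM with 1% FBS) received compound, then TGF-beta at 500 pg/mL final, and were incubated 18 hours at 37 degrees C. Viability was read by CellTiter-Glo luminescence. Media-only wells were set as complete cell-killing and DMSO as no toxicity.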
TGFb inhibitor: blocks TGF-b signaling; Potency, µM (titrated, usually from 46.1 µM), for the others: at the top dose activity, negative = inhibition, hits mostly inhibitors; HepG2 CAGA-GFP TGF-b/SMAD3 reporter, GFP fluorescence, 18 h; TGF-beta stimulated, 500 pg/mL final; AID 588855; 1.2% of 410,000 active; also: % is scaled to controls: 0 for no effect and ±100 for the full control effect; nearly all actives have a fitted effect of over 65% in size
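Cell-based qHTS in HEPG2 carrying a CAGA-GFP Smad reporter; compounds added before 500 pg/mL final TGF-beta, 18 h incubation at 37 degrees C, GFP fluorescence quantified per cell by imaging cytometry.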
ATXN2 expr inh: ATXN2 expression inhibition; HEK-293 ATXN2-luciferase reporter, luminescence, 24 h; Potency, µM (titrated, usually from 57 µM), without a hit: at the top dose activity change, negative = inhibition, most hits filed as inhibitors; 0.72% of 360,000 active; AID 1745845; also: % is scaled to controls: 0 for no effect and ±100 for the full control effect; nearly all actives have a fitted effect of over 55% in size
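ATXN2-luciferase reporter cells (luciferase flanked by upstream and downstream ATXN2 gene portions) were treated 24 h at 37 °C with compounds at up to 57 uM. SteadyGlo luminescence gave expression; GF-AFC fluorescence gave viability.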
HTT cytoprotect: Huntington cell model cytoprotection by ATP luminescence; 0.14% of 230,000 active; PC12 HTT-Q103 induced, cytoprotection, ATP luminescence, 40 h; Potency, µM (doses to about 56.4 µM), inactives show cytoprotection (ATP increase), actives largely listed as activators; also: % of control where 0% means no effect; nearly all actives have a fitted effect of over 45% in size
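PC12 cells stably carrying ecdysone-inducible Htt exon 1 (Q103)–GFP were induced with 100 nM tebufenozide (final) alongside library compounds in a dose series. Cytoprotection was scored as retained ATP by ATPlite luminescence.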
HTT aggregate: reduces HttQ103-GFP aggregates in PC12 cells | AID 1688 | Potency, µM (titrated, usually from 46.1 µM), for inactives: top-dose activity change, negative = inhibition, hits mostly inhibitors | 1.1% of 220,000 active | PC12 HttQ103-GFP aggregates, Acumen cytometry, 40 h; also: % is scaled to controls: 0 for no effect and ±100 for the full control effect; nearly all actives have a fitted effect of over 60% in size
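Aggregates are detected as GFP objects 1–25 µm with signal 6 STDEV over background in lysates of induced PC12 cells. These carry Huntingtin exon 1 with 103 glutamines fused to GFP under an ecdysone promoter; compounds titrated.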
ATXN viability: reduces viability in counter-screen for ATXN expression inhibitors. S2 cells (HEK-293 line with an ATXN2-luciferase reporter) viability, CellTiter-Fluor protease fluorescence, 24 h. Potency, µM (top dose mostly 56.7 µM), actives largely listed as cytotoxic. 0.49% of 400,000 active. AID 651635; also: nearly all actives have a fitted effect of over 40% in size
The depositor's hits bear a star; i = inactive; u = inconclusive; x = not tested or not shown; [ ] = another dose, or the depositor's remark. Calls follow the shape of the dose curve; as a rule, active = well fitted curve in the direction sought with a large enough effect; inconclusive = small, poorly fitted or top-dose-only effect, or another doubt; inactive = no such curve, though single readings can be large; an effect the other way counts as inactive or inconclusive. Potency is read from the fitted curve at half-maximal effect.

SMILES	HepG2 tox	TGFb inhibitor	ATXN2 expr inh	HTT cytoprotect	HTT aggregate	ATXN viability
Cc1ccc(-c2csc(N3CCN(CCCn4c(-c5ccncc5)nc5ccccc54)CC3)n2)cc1	-27%	7.1µM*	22µM*	x	x	x
Cc1occc1C(=O)N/N=C/c1ccc(OCc2ccccc2)cc1	-34%	u	26%	-9%[10 µM]	-6%[9.22 µM]	i
CC1(C)C=Cc2c(c3c(c4c(=O)c(-c5ccc(O)cc5)coc24)OC(C)(C)CC3)O1	-83%	14µM*	u	-77%	-14%	x
O=C(Nc1ccc(S(=O)(=O)N2CCCC2)cc1)c1ccc([N+](=O)[O-])o1	13µM*	u	u	x	x	x
O=c1cc2oc3cc(O)c(O)cc3c(-c3ccccc3[N+](=O)[O-])c-2cc1O	-15%	-24%	x	x	x	16µM*
Cc1[nH]n(C(N)=S)c(=O)c1N=Nc1cccc([N+](=O)[O-])c1C	20µM*	u	x	x	x	i
C(=C\c1ccccc1)/CN1CCN(c2ncnc3c2oc2ccccc23)CC1	-28%	u	-37%	-189%[0.074 µM]	6.3µM*	u
COc1cc(OC)c(/C=C/c2c3ccccc3cc[n+]2C)c(OC)c1	-22%	10µM*	x	x	x	x
CCNc1nc(C#N)nc(N2CCOCC2)n1	-22%	0%	x	x	x	x
CC1=C(C(=O)OC(C)C)C(c2cccs2)C(C(=O)OC(C)C)=C(C)N1	-41%	18µM*	-18%	26%[1.9 µM]	14%	i
CCCCCCCCCC[n+]1ccc(/C=C/c2c(C)[nH]c3ccccc23)cc1	-101%	211%	x	x	x	x
CC(C)(C)OC(=O)NCCCCCc1cn([C@@H](CO)C(=O)NCCCCCCCCCCC(=O)N2CCN(C(=O)OC(C)(C)C)CC2)nn1	-46%	u	16µM*	x	x	11µM*
CC(=O)NCCCc1ccc(C(=O)COC(=O)CNC(=O)c2ccc3ccccc3c2)cc1	4%	0%	x	x	x	x
Cc1cnc(NC(=O)Nc2cc(Br)c(C)cc2OC[C@@H]2CNCCO2)cn1	x	x	1.2µM*	x	x	x
CN1/C(=C\C(=O)Nc2ccc(Br)cc2)C(C)(C)c2ccccc21	-18%	u	-4%	-1%[10 µM]	-11%	i
CC(C)(C)Nc1oc(-c2ccccc2)nc1-c1cccc2ccccc12	x	x	x	-40%	x	x
CC(=O)c1cccc(NC(=O)CSc2nc(=O)n(Cc3cccnc3)c3c2CCC3)c1	0%	3%	-1%	x	x	i
CCOc1ccc(N2C(=O)Nc3ccccc3C2(O)C(=O)NCc2ccc(OC)cc2)cc1 (stereo not drawn)	-35%	-4%	-24%	16%[10 µM]	0.71µM*	i
COc1ccccc1[C@H]1C(c2cccc(Cl)c2)=NN(c2ccccc2)[C@@H]1CO	13µM*	13µM*	u	-158%	x	x
O=C(Cn1c(=O)[nH]c2ccccc2c1=O)N1CCN(Cc2ccc3c(c2)OCO3)CC1	-1%	-11%	-22%	x	x	i
CCOc1ccc(/C=C2\CCC(C3CCCC3)C2=O)cc1 (stereo not drawn)	5%	21%	47%	x	x	i
CCN1CCN(c2cc(N3CCN(C(=O)c4ccco4)CC3)c3c4c(onc24)-c2ccccc2C3=O)CC1	25µM*	0%	-32%	x	x	u
Cc1nc([N+](=O)[O-])c(Br)n1Cc1ccccc1	-53%	u	u	0%[10 µM]	31%[9.22 µM]	u
Cc1ccc(Sc2ncnc3onc(C)c23)cc1	-9%	-7%	11%	9%	19%[9.22 µM]	i
COC(=O)C1=C(C)N(Cc2ccccc2)C(=NCC(C)C)N[C@H]1c1cccc(C(F)(F)F)c1	-119%	u	u	x	x	u
SMILES	HepG2 tox	TGFb inhibitor	ATXN2 expr inh	HTT cytoprotect	HTT aggregate	ATXN viability
Cc1oc(-c2ccccc2NC(=O)c2cccnc2)nc1CNC(=O)C1CCCCCN1C (stereo not drawn)	x	x	x	x	x	i
Nc1ncnc2c1ncn2[C@@H]1CCCO1	x	x	x	5%[1.9 µM]	x	x
O=C(Nc1ccn(CCCN2CCN(Cc3cccc4ccccc34)CC2)c(=O)n1)OCc1ccccc1	-71%	u	28µM*	x	x	x
CN(C)CCCNc1nc2cc(-c3cccc(Cl)c3)sc2c(=O)n1C	11µM*	u	u	x	x	u
O=C(NC(=S)Nc1ccccc1N1CCCCC1)c1ccco1	-42%	11µM*	19%	26%[10 µM]	16%	i
CCn1c(C)nc2cc(S(N)(=O)=O)ccc21	4%	2%	-14%	6%[10 µM]	9%[9.22 µM]	i
CN1CCN(C(c2ccc(C(F)(F)F)cc2)c2ccc3cccnc3c2O)CC1 (stereo not drawn)	-26%	u	7.9µM*	x	x	u
O=C(O)CNC(=O)C1CCCN1C(=O)CNC(=O)OCc1ccccc1 (stereo not drawn)	4%	15%	2%	x	x	i
CCCCCn1ccc(=O)c2c(C(F)(F)F)nccc21	-1%	-11%	-16%	22%[10 µM]	11µM*	i
COc1ccc2oc(C(=O)Nc3ccc(S(=O)(=O)N(C)C4CCN(C)CC4)cc3)c(C)c2c1	13µM*	u	u	x	x	u
CCCCOC(=O)c1ccc(NC(=O)Cc2coc3ccc(C(C)C)cc23)cc1	-39%	11µM*	u	x	x	u
CC(C)c1c(C(=O)N(C)Cc2cccc3ncccc23)cnn1-c1nccc(-c2ccco2)n1	x	x	x	x	x	i
Cc1ccc(-c2ccnc(-n3ncc(C(=O)N(C)CC4CCCN(C)C4)c3C)n2)o1 (stereo not drawn)	x	x	x	x	x	i
N#Cc1ccc(-c2nc3ccc(Br)cc3c(=O)n2O)cc1	-34%	-12%	-7%	x	x	i
CCC(c1nnnn1C1CCCC1)N(Cc1cccs1)Cc1cc2cc(C)ccc2[nH]c1=O (stereo not drawn)	-10%	3%	32µM*	-3%	-31%	u
C[C@]12CCC(=O)C=C1CC[C@@H]1[C@@H]2[C@@H](O)C[C@@]2(C)[C@H]1CC[C@]2(O)C(=O)COP(=O)(O)O	x	x	x	-30%	-12%	x
CCCCC(=O)NC(c1cccc([N+](=O)[O-])c1)c1c(OC(C)=O)ccc2ccccc12 (stereo not drawn)	-35%	u	u	-24%[1.9 µM]	-19%	u

Screening results as filed in PubChem BioAssay.
